“And” between values parts separate entries of the source, which are not always exact repeats. Equal values may be shown once. About 2,000 (36%) of roughly 5,500 compounds were called active. Roughly 18% stayed inconclusive and do not appear here. No stated cut-off is given here; in the data, active means normalized growth mostly below about 0.91 (no sharp cut-off); inconclusive means no clear call, values can overlap the other calls; inactive means mostly above about 0.92. The list shows a part of the results.
Assay: chemical genetic growth profiling, strain panel (AID 1159580);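 further: tested at 20 µM; growth read once vehicle control cultures reached saturation at 30 °C; 1 = growth at the plate median or of vehicle wells; lower values mean less growth of the strain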
Conditions: S. cerevisiae deletion strains, growth OD

Measured: normalized growth

CC(N=C(NC#N)Nc1ccncc1)C(C)(C)C (configuration not stated)
inactive: locus YAL013W, strain DEP1, active compounds read low 1.01 | locus YAL021C, strain ccr4, active compounds read low 0.988 | locus YAL026C, strain drs2, active compounds read low 0.997 | locus YAL030W, strain snc1, active compounds read low 0.988 | locus YAL040C, strain CLN3, active compounds read low 0.983 | locus YBL061C, strain skt5, active compounds read low 0.986 | locus YBR009C, strain hhf1, active compounds read low 1.01 | locus YBR021W, strain FUR4, active compounds read low 1.02 | locus YBR023C, strain chs3, active compounds read low 0.98 | locus YBR171W, strain sec66, active compounds read low 0.958 | locus YBR229C, strain ROT2, active compounds read low 1.01 | locus YBR231C, strain swc5, active compounds read low 0.953 | locus YBR279W, strain paf1, active compounds read low 0.994 | locus YCL011C, strain gbp2, active compounds read low 0.989 | locus YCL016C, strain dcc1, active compounds read low 1.02 | locus YCL029C, strain bik1, active compounds read low 1.04 | locus YCL061C, strain MRC1 (second series), active compounds read low 0.999 | locus YCL061C, strain MRC1, active compounds read low 0.951 | locus YCL069W, strain vba3, active compounds read low 0.989 | locus YCR088W, strain abp1, active compounds read low 0.98 | locus YDL005C, strain med2, active compounds read low 0.988 | locus YDL035C, strain GPR1, active compounds read low 0.999 | locus YDL040C, strain nat1, active compounds read low 0.979 | locus YDL074C, strain BRE1, active compounds read low 1.05 | locus YDL101C, strain DUN1, active compounds read low 1.01 | locus YDL134C, strain PPH21, active compounds read low 1.01 | locus YDL185W, strain tfp1, active compounds read low 1.02 | locus YDL192W, strain arf1, active compounds read low 1.01 | locus YDR001C, strain nth1, active compounds read low 0.963 | locus YDR069C, strain doa4, active compounds read low 0.949 | locus YDR101C, strain arx1, active compounds read low 1.01 | locus YDR137W, strain rgp1, active compounds read low 0.97 | locus YDR150W, strain NUM1, active compounds read low 1.02 and 1 | locus YDR159W, strain sac3, active compounds read low 1.01 | locus YDR162C, strain NBP2, active compounds read low 1.01 | locus YDR195W, strain ref2 0.895 | locus YDR297W, strain sur2, active compounds read low 0.971 | locus YDR318W, strain mcm21, active compounds read low 1.02 | locus YDR334W, strain swr1, active compounds read low 0.949 | locus YDR335W, strain msn5, active compounds read low 0.972 | locus YDR363W, strain ESC2, active compounds read low 0.904 | locus YDR388W, active compounds read low 1.02 | locus YDR392W, strain spt3, active compounds read low 1.04 | locus YDR502C, strain sam2, active compounds read low 1.01 | locus YEL003W, strain gim4, active compounds read low 0.967 | locus YEL037C, strain rad23, active compounds read low 0.998 | locus YEL061C, strain CIN8 (second series), active compounds read low 0.974 | locus YEL061C, strain CIN8, active compounds read low 1.01 | locus YER002W, strain NOP16, active compounds read low 1 | locus YER015W, strain faa2, active compounds read low 0.999 | locus YER016W, strain bim1, active compounds read low 0.986 | locus YER110C, active compounds read low 1.02 | locus YER111C, strain swi4, active compounds read low 0.995 | locus YER155C, strain BEM2 (second series), active compounds read low 0.929 | locus YER155C, strain BEM2, active compounds read low 1 | locus YER167W, strain BCK2, active compounds read low 0.996 | locus YFR010W, strain ubp6, active compounds read low 0.964 | locus YGL078C, strain dbp3, active compounds read low 1.01 | locus YGL086W, strain mad1, active compounds read low 1 | locus YGL167C, strain pmr1, active compounds read low 0.961 | locus YGL173C, strain kem1, active compounds read low 0.97 | locus YGL227W, strain vid30, active compounds read low 0.986 | locus YGL240W, strain doc1, active compounds read low 0.945 | locus YGL248W, strain PDE1, active compounds read low 1 | locus YGL253W, strain hxk2, active compounds read low 1.01 | locus YGR078C, strain PAC10, active compounds read low 1.04 and 0.982 | locus YGR135W, strain pre9, active compounds read low 1.03 | locus YGR229C, strain SMI1, active compounds read low 1.02 | locus YGR252W, strain gcn5, active compounds read low 0.967 | locus YHR013C, strain ard1, active compounds read low 0.985 | locus YHR027C, strain rpn1, active compounds read low 0.979 | locus YHR030C, strain SLT2, active compounds read low 1.01 | locus YHR079C, strain IRE1 (second series), active compounds read low 1.02 | locus YHR094C, strain hxt1, active compounds read low 1.02 | locus YHR129C, strain ARP1, active compounds read low 1 | locus YHR142W, strain chs7, active compounds read low 1.02 | locus YHR200W, strain rpn10, active compounds read low 1.02 | locus YIL066C, strain RNR3, active compounds read low 1.02 | locus YIL073C, strain SPO22, active compounds read low 1.02 | locus YIL125W, strain kgd1, active compounds read low 1.01 | locus YIR030C, strain dcg1, active compounds read low 1.02 | locus YJL092W, strain hpr5, active compounds read low 0.976 | locus YJL095W, strain BCK1 (second series), active compounds read low 0.974 | locus YJL095W, strain BCK1, active compounds read low 1.04 | locus YJL115W, strain asf1, active compounds read low 0.971 | locus YJL129C, strain trk1, active compounds read low 0.979 | locus YJL134W, strain LCB3, active compounds read low 1.01 | locus YJL154C, strain vps35, active compounds read low 0.972 | locus YJL164C, strain tpk1, active compounds read low 1.03 | locus YJL166W, strain qcr8, active compounds read low 0.922 | locus YJL168C, strain set2, active compounds read low 1.02 | locus YJL187C, strain SWE1 (second series), active compounds read low 1.03

From PubChem BioAssay AID1159580 (chemical genetic matrix, 2015)
